Among all 310,000 compounds or so, about 14,000 (4.5%) showed an effect of 50% or more. The effect is printed as a negative number. The list comes from a sample in which strong results are over-represented; it also holds similar structures and randomly drawn compounds.
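Further: peak tail current of the secondary pulse compared with the same well before compound.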

This experiment deals with human ether-à-go-go-related gene (hERG) potassium channel (human, UniProt Q12809). Nature of the experiment: primary screen, population patch clamp on CHO cells stably expressing hERG; higher = less effect of the substance.
human ether-à-go-go-related gene (hERG) potassium channel, sequence (Q12809 whole entry, looked up): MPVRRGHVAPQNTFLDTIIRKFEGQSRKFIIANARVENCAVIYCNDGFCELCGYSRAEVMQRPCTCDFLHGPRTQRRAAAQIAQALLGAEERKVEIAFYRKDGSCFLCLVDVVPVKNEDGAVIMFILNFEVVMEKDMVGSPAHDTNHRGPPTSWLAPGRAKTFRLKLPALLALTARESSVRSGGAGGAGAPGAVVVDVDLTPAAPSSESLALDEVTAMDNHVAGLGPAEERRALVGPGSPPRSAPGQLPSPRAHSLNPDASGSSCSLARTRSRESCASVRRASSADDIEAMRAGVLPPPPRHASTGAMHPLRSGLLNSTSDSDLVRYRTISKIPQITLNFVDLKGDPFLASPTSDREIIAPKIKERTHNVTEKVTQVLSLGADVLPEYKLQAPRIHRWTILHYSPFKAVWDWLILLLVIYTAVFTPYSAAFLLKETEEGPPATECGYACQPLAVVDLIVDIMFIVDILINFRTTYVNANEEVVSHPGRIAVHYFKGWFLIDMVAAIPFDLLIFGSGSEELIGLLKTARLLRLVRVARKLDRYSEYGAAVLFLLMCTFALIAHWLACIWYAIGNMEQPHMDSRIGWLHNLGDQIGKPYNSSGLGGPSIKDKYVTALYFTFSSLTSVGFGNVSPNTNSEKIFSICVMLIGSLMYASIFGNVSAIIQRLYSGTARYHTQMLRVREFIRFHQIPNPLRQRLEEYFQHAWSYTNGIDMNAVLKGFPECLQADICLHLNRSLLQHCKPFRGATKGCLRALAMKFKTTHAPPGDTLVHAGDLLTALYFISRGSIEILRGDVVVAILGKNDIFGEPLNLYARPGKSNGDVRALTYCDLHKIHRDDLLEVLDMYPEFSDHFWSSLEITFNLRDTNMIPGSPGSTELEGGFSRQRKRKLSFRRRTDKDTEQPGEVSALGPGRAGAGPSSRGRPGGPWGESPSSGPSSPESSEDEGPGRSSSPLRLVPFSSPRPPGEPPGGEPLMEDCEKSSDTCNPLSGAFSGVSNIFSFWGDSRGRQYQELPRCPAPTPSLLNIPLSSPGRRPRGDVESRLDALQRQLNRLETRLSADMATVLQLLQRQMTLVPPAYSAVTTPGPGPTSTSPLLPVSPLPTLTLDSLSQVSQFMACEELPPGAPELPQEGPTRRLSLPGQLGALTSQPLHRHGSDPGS
For `COc1cccc(NC(=O)c2cccnc2)c1`, the “hERG current change (%, negative = inhibition) at 10uM” value was 11.2%.
As to `CCCn1c2c(c(=N)c3c1CCC3)CCCC2.I`, the “hERG current change (%, negative = inhibition) at 10uM” value is given as 6.05%.
Take `CCCCCOP(=O)(OCCCCC)C1(NS(=O)(=O)c2ccccc2)C=CC(=O)c2ccccc21` (centres unmarked): the “hERG current change (%, negative = inhibition) at 10uM” value was 9.76%.
The figure for `CCn1cc(CN2CCC(C(=O)Nc3cccc(-c4cccc(OC)c4)c3)CC2)cn1` is -49.8%.
To `Cc1ccc(S(=O)(=O)N2CCOCC2)cc1NC(=O)C1=NN(c2ccccc2)C(=O)CC1` belongs -18%.
As to `CC(C)Oc1ccc(C2CC(=O)N(Nc3ccc([N+](=O)[O-])cc3[N+](=O)[O-])C2=O)cc1` (centres unmarked), the “hERG current change (%, negative = inhibition) at 10uM” value was -15.6%.
To `COc1ccc(C(CNC(=O)c2oc3c(Cl)cccc3c2C)N2CCCC2)cc1` (centres unmarked) belongs -50.9%; to `CCOC(=O)c1cnc2c(Cl)cccc2c1NCCN1CCOCC1`, -15.3%.
As for `COc1cccc(OCC(O)CN2CCN(CCN3C(=O)c4cccc5cccc(c45)C3=O)CC2)c1.Cl` (centres unmarked), the “hERG current change (%, negative = inhibition) at 10uM” value is given as -59.2%.
In the case of `Cc1ccc(C(=O)Oc2cccc(NC(=O)c3ccccc3)c2)cc1C`, the “hERG current change (%, negative = inhibition) at 10uM” value is reported as 19.2%.
The figure for `CCc1noc(C)c1C(=O)Nc1ccc(Cl)c(S(=O)(=O)N2CCCCC2)c1` is -71.2%.
The figure for `Cc1ccc(S(=O)(=O)N2CCN(Cc3nc4sc(C)c(C)c4c(=O)[nH]3)CC2)cc1` is 18.2%; for `Cc1cccc(-c2ncc(CN3CCCC(CO)(Cc4ccccc4C)C3)cn2)c1` (centres unmarked) it is -11.4%.
To `CC(C)CC(=O)Nc1ncnc2c1C(=O)CC(C)(C)C2` belongs -0.157%.
Regarding `O=C(Cc1ccccc1)N1CCN(Cc2ccc([N+](=O)[O-])cc2)CC1`, the “hERG current change (%, negative = inhibition) at 10uM” value is reported as -63.4%.
On to `COc1ccc(N2CCN(C(=O)CN=C3NS(=O)(=O)C(c4ccc(C)cc4)=C3C)CC2)cc1`, for which the “hERG current change (%, negative = inhibition) at 10uM” value is reported as -5.05%.
`COc1cc(/C=C(/C(=O)c2cccs2)c2nc3ccccc3[nH]2)ccc1O`: the “hERG current change (%, negative = inhibition) at 10uM” value was determined as -22.2%.
The figure for `CN1CCc2c1nc1ccccc1c2N.O=C(O)c1cc([N+](=O)[O-])ccc1Cl` is -9.41%.
The figure for `CCN(CC)C(=O)COc1cc(C)c(Cl)c(C)c1` is -5.91%; for `CC1CCC(N2CCN(C(=O)c3ccccc3F)CC2)CC1.O=C(O)C(=O)O` (centres unmarked) it is -2.63%; for `Cc1cc(=O)n(C)c(=O)n1CCCCCCN1CCCC1.O=C(O)C(=O)O` it is 8.96%.
`CCOc1ccc(C(=O)NNC(=O)CCNC(=O)c2ccco2)cc1OC`: the “hERG current change (%, negative = inhibition) at 10uM” value turned out to be 12.9%.
With `CCc1c(C)nc2ncnn2c1N1CCC(C(=O)Nc2cccc(C(C)=O)c2)CC1`, the “hERG current change (%, negative = inhibition) at 10uM” value is -22.6%.
The figure for `Cc1cc(N2CCOCC2)nc2ccc(NC(=O)CCC(=O)N3CCN(c4ccc(F)cc4)CC3)cc12` is 21%; for `Fc1ccccc1N1CCN(Cc2ccc3c(c2)OCO3)CC1` it is -26.8%.
To `CCc1cc2c(N3CCCCC3)ncnc2s1.Cl` belongs -7.21%.
The figure for `O=C(Nc1cccc2ccccc12)/C(=C\c1cccc([N+](=O)[O-])c1)NC(=O)c1cccs1` is -70.1%.
`Cc1ccccc1CSc1nnc(-c2cnccn2)n1C`: the “hERG current change (%, negative = inhibition) at 10uM” value was 7.84%.
As for `COc1ccccc1C(=O)Nc1ccccc1N1CCOCC1`, the “hERG current change (%, negative = inhibition) at 10uM” value was -6.98%.
Turning to `O=c1cc(CSc2nc3cc(Cl)ccc3o2)nc2sccn12`, the “hERG current change (%, negative = inhibition) at 10uM” value is on record as 10.4%.
To `Cl.OCCNc1nc(N2CCN(Cc3ccccc3)CC2)nc2ccccc12` belongs -68.3%.
To `COc1ccc(CCNC(=O)COC(=O)/C=C/c2ccc(OC)c(OC)c2)cc1` belongs -16%; to `Cc1ccc2oc(C(=O)Nc3cc(C)on3)c(C)c2c1`, -1.98%; to `COc1ccc(OC)c(NC(=O)c2cc3ccccc3cc2OC)c1`, 2.44%.
To `Cc1cc(CN(C)C(=O)c2ccc3nc(Cc4ccccc4F)oc3c2)on1` belongs -5.71%; to `O=C(c1cccc(C(F)(F)F)c1)C1CCCN(Cc2ccccc2O)C1` (centres unmarked), -29%; to `CC(C)Cc1ccc(C(C)C(=O)Nc2nccs2)cc1` (centres unmarked), -1.33%.
For `COc1ccc(C(=O)C2CCCN(Cc3sc(N4CCCC4)nc3Cl)C2)c(OC)c1` (centres unmarked), the “hERG current change (%, negative = inhibition) at 10uM” value is listed as -49.7%.
On to `O=C(OC1CCOC1=O)c1ccc(CO)cc1` (centres unmarked), for which the “hERG current change (%, negative = inhibition) at 10uM” value came to 27.4%.
To `Cc1cc(NS(=O)(=O)c2cccc([N+](=O)[O-])c2)no1` belongs 28.8%.
To `Nn1c(SCC(=O)NC(=O)Nc2ccc3c(c2)OCCO3)nnc1C1CC1` belongs 14.3%; to `O=[N+]([O-])c1ccc(N=Nc2c(Cl)cc(O)cc2Cl)cc1`, 18.2%; to `CCCOC(=O)c1ccc(NC(=O)COC)cc1`, 1.07%.
To `COc1ccc(/C=C2\CCCCC2=O)cc1` belongs -6.19%; to `Cl.N=c1c2c(n(Cc3ccc(Cl)cc3)c3c1CCC3)CCC2`, -2.06%; to `Cc1ccc(S(=O)(=O)N2CCOCC2)cc1C(=O)NCc1ccccn1`, -0.76%.
As for `COCCCNC(=S)Nc1ccc(C)cc1[N+](=O)[O-]`, the “hERG current change (%, negative = inhibition) at 10uM” value is on record as 1.51%.
To `CCS(=O)(=O)N1CCCC(C(=O)NCCc2ccc(OC)c(OC)c2)C1` (centres unmarked) belongs 13.1%; to `O=C(CNCc1ccccn1)Nc1cc(C(F)(F)F)ccc1N1CCOCC1.O=C(O)C(=O)O`, -57.5%; to `Cc1cc(C)n2nc(C(=O)Nc3cccc(S(=O)(=O)N(C)c4ccccc4)c3)nc2n1`, -68.3%.
To `CSc1ncc(Cl)c(C(=O)Nc2ccc(C)c(C)c2)n1` belongs 13.4%; to `O=C(Oc1ccc(Br)cc1)c1cccc(S(=O)(=O)N2CCOCC2)c1`, -35.6%.
The figure for `CC(NC(=S)NCCc1ccccc1)C(c1cccs1)N1CCN(C)CC1` (centres unmarked) is -35.7%.
Regarding `CCN(CC)CCCN1C(=O)C(=O)/C(=C(/O)c2ccc3c(c2)OCCO3)C1c1ccco1` (centres unmarked), the “hERG current change (%, negative = inhibition) at 10uM” value is -6.06%.
To `COCCCNC(=O)[C@H]1N2C(=O)c3ccccc3C2SC1(C)C` (some centres unmarked) belongs 15.3%; to `CC(C)CCNC(=O)CN(Cc1cccs1)C(=O)CCC(=O)Nc1nccs1`, -10.6%.
To `CCOC(=O)c1cnc2c(C)cc(C)cc2c1Nc1ccc(S(=O)(=O)Nc2ncccn2)cc1` belongs -0.317%.
To `COc1ccc(S(=O)(=O)NCc2cccnc2)cc1C(=O)Nc1ccccc1` belongs -47.9%.
Take `COc1cc(C2C(C(=O)c3ccc(C)o3)=C(O)C(=O)N2Cc2cccnc2)ccc1O` (centres unmarked): the “hERG current change (%, negative = inhibition) at 10uM” value is on record as 10.9%.
The figure for `O=C(CN1CCC(Cc2ccccc2)CC1)N1CCc2ccccc2C1` is -69.3%.
To `COc1ccc(OCCOCCN2CCN(C)CC2)cc1.O=C(O)C(=O)O` belongs -6.29%; to `CCOc1cc(N2CCOCC2)c(OCC)cc1NC(=O)CN1CCCC1`, 6.63%; to `CN1[C@@H]2CC[C@H]1CC(OC(=O)c1c[nH]c3ccccc13)C2.Cl` (some centres unmarked), -48.1%.
The figure for `CCOc1ccc(NCc2nnc(SCC(=O)Nc3cc(C)on3)n2-c2ccc(OC)cc2)cc1` is -4.02%; for `CCCOc1ccc(C(=O)CCN2CCCCC2)cc1.Cl` it is -31.6%; for `Cc1ccc(-c2cc(C(=O)OCC(=O)N(C)C3CCS(=O)(=O)C3)c3ccccc3n2)o1` (centres unmarked) it is -19.1%.
Consider `C=CCn1c(SCC(=O)N2CCc3ccccc3C2)nc2ccccc2c1=O`, for which the “hERG current change (%, negative = inhibition) at 10uM” value is -61.5%.
The figure for `COc1cccc(/C=C2/Sc3ccc(C(=O)NCCN4CCCC4)cc3NC2=O)c1` is -39.1%; for `Cc1ccc(/C=N\NC(=O)/C(=C\Nc2nccc(C)n2)NC(=O)c2ccccc2)cc1` it is -9.72%; for `COc1ccc(Cc2noc(CN3CCCN(Cc4ccc(F)cc4)CC3)n2)cc1OC` it is -60.8%.
The figure for `O=C(COC(=O)COc1ccc2ccccc2c1)Nc1cc(C(F)(F)F)ccc1N1CCOCC1` is 7.69%; for `C=CCc1c(C)nc(C)nc1N/N=C/c1ccc([N+](=O)[O-])cc1.Cl` it is -56.3%; for `CC(=O)c1cc(CN2CCN(C3CCCCC3)C(CCO)C2)cs1` (centres unmarked) it is -17.2%.
To `N#Cc1ccccc1Sc1ccccc1C(=O)NCC(c1ccco1)N1CCCCC1` (centres unmarked) belongs -19%.
As for `COc1c(C)cc(C(=O)C2CCCN(Cc3ccc(Oc4ncccn4)cc3)C2)cc1C` (centres unmarked), the “hERG current change (%, negative = inhibition) at 10uM” value is listed as -68.9%.
To `O=C(Cc1sc(-c2ccccc2Cl)nc1-c1ccccc1)Nc1ccccc1` belongs 11.3%.
Consider `CC(=O)N1CCN(C(=O)c2ccc(OC3CCN(CCc4ccccc4)CC3)cc2)CC1`, for which the “hERG current change (%, negative = inhibition) at 10uM” value is given as 15.6%.
The figure for `O=C(Cc1noc2ccccc12)NNC(=S)Nc1ccc(Cl)cc1` is 16.5%; for `COc1cc2nc(N(CCN(C)C)C(=O)c3ccc(S(=O)(=O)N(C)CC4CCCO4)cc3)sc2cc1OC.Cl` (centres unmarked) it is -9.01%; for `O=C(O)C(=O)O.O=C(c1ccc([N+](=O)[O-])cc1)N1CCN(Cc2ccccc2[N+](=O)[O-])CC1` it is -75%.
The figure for `Cc1ccc(-c2cc(C(=O)N3CCN(C4CCS(=O)(=O)C4)CC3)c3ccccc3n2)cc1` (centres unmarked) is -60.7%.
Regarding `COc1ccc(C2c3ccc(O)cc3Oc3ncn4nc(-c5ccccn5)nc4c32)cc1` (centres unmarked), the “hERG current change (%, negative = inhibition) at 10uM” value was 17.9%.
The figure for `Cc1cccc(C(C)(C)C)c1OCCOCCN1CCCC1` is -20.6%.

For the origin of these results see paper PMC4336329 (PLoS ONE, 2015).
